# Measured values taken from PubChem BioAssay AID1076 (NMMLSC, 2008).
# Active and inactive are the calls of the source.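 How the source made its calls: active means cell event count below 40, meaning activity score above 60 where score is 100 minus count; inactive means the rest.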
# Test: LNCaP cell loss by flow event count, confirmation, cytotoxicity control for prostate differentiation activator project, single point (AID 1076);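 further: counts scatter-gated live cells after medium removal discards detached dead cells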
# Settings: flow cytometry event count, 4 d, at 100 µM, active compounds read low
row,SMILES,cell event count
1,N#CC1=C(N)OC2=C(C(=O)CCC2)C1c1ccc(OC(=O)N2CCOCC2)cc1 (stereo not drawn),293 (inactive)
2,O=S(=O)(Nc1cccc2ncccc12)c1cccs1,42 (inactive)
3,Cn1c(C(=O)NCCN2CCN(c3ccccc3F)CC2)cc2c(=O)n(C)c3ccccc3c21,2 (inactive)
4,Cc1oc(-c2cccc(Cl)c2)nc1CN1CCC(C(=O)NCc2ccco2)CC1,100 (inactive)
5,C=CCn1c(=N)n(CC(O)COc2ccc(OC)cc2)c2ccccc21 (stereo not drawn),37 (inactive)
6,COc1ccc(N2CCN(CCCNC(=O)c3cc4sccc4n3C)CC2)cc1,161 (inactive)
7,O=C(Nc1cccc(Cl)c1)N1CCN(Cc2ccccc2)CC1,42 (inactive)
8,COCCNC(=O)CC(NS(=O)(=O)c1ccc(NC(C)=O)cc1)C(C)C (stereo not drawn),79 (inactive)
9,COc1ccc(NC(=O)NCCCN2CCN(c3cc(C)ccc3C)CC2)cc1,1 (inactive)
10,COc1ccc(-n2nnnc2SCC(=O)c2ccc(O)c(O)c2)cc1,9 (inactive)
11,CCOC(=O)c1[nH]c(C)c(C(=O)N2CCc3ccccc32)c1C,13 (active)
12,CCCCC(=O)NCCc1ccc(S(N)(=O)=O)cc1,238 (inactive)
13,CCc1ccc(-c2nc(CN3CCCC(C(=O)O)C3)c(C)o2)cc1 (stereo not drawn),153 (inactive)
14,Cc1oc(-c2ccc(Cl)cc2)nc1CN1CCC(C(=O)NCCCN2CCCC2=O)CC1,51 (inactive)
15,CN1CCN(c2oc(COc3ccc(-c4ccccc4)cc3)nc2C#N)CC1,5 (inactive)
16,Cc1oc(-c2ccc(Cl)cc2)nc1CN1CCCC(C(=O)NCc2cccnc2)C1 (stereo not drawn),28 (inactive)
17,CCN1C=C(Cc2cccs2)C2=C(C1)C(c1cccs1)C(C#N)=C(N)O2 (stereo not drawn),40 (inactive)
18,Cc1oc(-c2ccccc2F)nc1CN1CCC(C(=O)NCc2cccs2)CC1,107 (inactive)
19,CN(C)CCCN1c2ccccc2CCc2ccc(Cl)cc21,43 (inactive)
20,CN1CCN(c2cc3c(c4c2[nH]c2ccccc24)C(=O)CC(C)(C)C3)CC1,31 (inactive)
21,CCCN(CCC)CCNC(=O)C1CCN(Cc2nc(-c3ccc(Cl)cc3)oc2C)CC1,55 (inactive)
22,CC1=C(n2nnc3ccccc32)C(c2ccccc2)C(C#N)=C(N)O1 (stereo not drawn),96 (inactive)
23,COc1ccc(-c2noc(CCC(=O)NCCCN3CCC(C)CC3)n2)cc1,63 (inactive)
